Source: PubChem BioAssay AID463173 (ICCB-Longwood Screening Facility, Harvard Medical School, 2010)
The campaign covered roughly 52,000 compounds. About 4,300 (8.3%) were called active. What follows is part of a selection rich in actives, with near analogues and random picks from the rest. A number with no mark means an inactive call. Rule as the data show it: active = survival mostly below about 52% (no sharp cut-off); inactive = mostly above about 56%.

Each compound was assayed on DeltatarO mutant (assay: growth inhibition of S. aureus wild type versus tarO mutant, primary screen, teichoic acid synthesis inhibitors, RN4220, OD600 (AID 463173)). Conditions: OD600, 18 h, stronger effect = lower value, screened at 18.75 µg/mL (by protocol).
`COCCn1c(CCC(=O)Nc2ccc(C)c(Cl)c2)nc2cccnc21` showed a survival of 84%. Compound `Cc1ccc(S(=O)(=O)Cc2ccc(C(=O)N3CCN(c4cccc(Cl)c4)CC3)o2)cc1` has a survival of 75%. With `Cc1ccc(NC(=O)CCS(=O)(=O)c2cccc3nonc23)cc1Cl` the survival was 71%. With `CCc1ccc(NC(=O)CSc2nc(-c3ccccc3)c(C#N)c(=O)[nH]2)cc1` the survival was 78%. Compound `O=C(O)/C=C/C(=O)Nc1nnc(-c2ccccc2F)s1` has a survival of 97%. Work on `COc1ccc(CNC(=O)CCc2nc3cccnc3n2Cc2ccccc2)cc1` yielded a survival of 120%. Compound `Cc1nn2c(C)c(C(=O)N3CCN(c4ccc(Cl)cc4)CC3)cnc2c1-c1ccc(F)cc1` has a survival of 88%. For `Cc1ccc2nc(/C(C#N)=C/c3ccc(-c4ccc(F)cc4F)o3)[nH]c2c1`, the survival was 11% (active). Compound `CCOC(=O)C1=CN(O)/C(=C\N=O)C=C1` has a survival of 78%. `Cc1cccc(N2CCN(C(=O)CN3C(=O)CSc4c3c(C)nn4-c3ccccc3)CC2)c1C` was tested, and the survival was 83%. `CCC(CO)NC(=O)C(=O)Nc1c2c(nn1-c1ccc(F)cc1)CSC2` (configuration not stated) was tested, and the survival was 80%. Compound `COC(=O)c1c(-c2cccs2)csc1NC(=O)c1ccc(C(C)C)cc1` has a survival of 73%. For `COc1ccccc1/C=C/c1nc2ccccc2n1C(C)C`, the survival was 8% (active). Work on `O=C(N/N=C/c1ccco1)C1c2ccccc2Oc2ccccc21` yielded a survival of 96%. In the case of `CCC(c1nnnn1Cc1ccccc1)N(Cc1cccs1)Cc1cc2ccc(C)cc2[nH]c1=O` (configuration not stated), the survival is reported as 103%. Work on `CC(C)Oc1ccc(NC(=O)C2COc3ccccc3O2)cc1` (configuration not stated) yielded a survival of 103%. For `N=c1n(CCN2CCCCC2)c2ccccc2n1CC(O)COc1ccc(Cl)cc1Cl` (configuration not stated), the survival was -16% (active). With `COc1ccc(C2=CC(c3ccccc3Cl)n3nc(-c4ccc(C)cc4)nc3N2)cc1` (configuration not stated) the survival was 91%. Work on `CCC(C)NC(=O)c1cc2c(Cl)nc3ccc(C)cc3c2s1` (configuration not stated) yielded a survival of 65%. `CC(C)(C)c1ccc(C(=O)N2CCC(c3nc4ccccc4o3)CC2)cc1` showed a survival of 86%. `Cc1ccc(CNC(=O)CN(c2ccc(C(C)C)cc2)S(=O)(=O)c2c(C)n[nH]c2C)cc1` was tested, and the survival was 43% (active). In the case of `COc1ccc(S(=O)(=O)c2c(Nc3ccc(C)cc3)sc(C(=O)c3ccc(C)cc3)c2N)cc1`, the survival is reported as 105%. In the case of `Cn1c(=O)c2cc(C(=O)N3CCN(c4ccc(Cl)cc4)CC3)sc2c2ccccc21`, the survival is reported as 56% (active). `CCOc1ccc(OCC)c(NC(=O)c2cc3ccccn3n2)c1` was tested, and the survival was 87%. Work on `O=C(NCc1ccc(Cl)cc1)C1CCN(C(=O)c2cnn(-c3ccccc3)c2-n2cccc2)CC1` yielded a survival of 65%. Work on `Cc1cccc(CNC(=O)c2cnc3sc(N4CCCCCC4)nn3c2=O)c1` yielded a survival of 99%. Compound `COc1ccc(NC(=O)C2=CC(c3cccs3)=NS(=O)(=O)N2C)cc1` has a survival of 94%. For `CCc1cc(=O)[nH]c(SCc2nc(-c3ccc(C(F)(F)F)cc3)no2)n1`, the survival was 32% (active). `CC[n+]1c(C)sc2sc3ccccc3c21` gave a survival of 68%. In the case of `Cc1ccc(C(=O)Oc2c(S(=O)(=O)c3ccccc3)c(C)nn2-c2ccccc2)cc1`, the survival is reported as 90%. `CCOc1ccc(S(=O)(=O)NCCc2sc3nc(-c4ccc(C)cc4)nn3c2C)cc1` gave a survival of 109%. In the case of `O=C(NCc1ccccc1Br)C1CCCN(C(=O)N2CCOc3ccccc32)C1` (configuration not stated), the survival is reported as 73%. For `CCOC(=O)c1cnc2c(C)cc(C)cc2c1Nc1ccc(N2CCOCC2)cc1`, the survival was 14% (active). Work on `Cc1ccc(CNC(=O)C(C(C)C)N2Cc3ccccc3C2=O)cc1` (configuration not stated) yielded a survival of 73%. `CCOc1ccc(NC(=O)CCNS(=O)(=O)c2ccc3c(c2)CCCC(=O)N3)cc1` showed a survival of 66%. `CCCc1cc(=O)[nH]c(Nc2cc(Cl)ccc2OC)n1` gave a survival of 68%. With `COc1cccc(-c2cc(C(=O)Nc3cccnc3Cl)no2)c1` the survival was 61%. Compound `O=C(CSc1nnc(-c2cccc(F)c2)c(-c2cccc(F)c2)n1)NC1CCCCC1` has a survival of 73%. Work on `CN(C(=O)CCc1nc(-c2ccccc2F)no1)c1ccc(Cl)cc1` yielded a survival of 56%. `CCCCn1cnc2cc(NCc3ccccc3Cl)ccc21` was tested, and the survival was -16% (active). `CCN(c1cccc(C)c1)S(=O)(=O)c1ccc2[nH]cc(C(=O)NCCCOC)c(=O)c2c1` showed a survival of 67%. Work on `CCOC(=O)CNc1nnc(SCC(=O)OCC)[nH]c1=O` yielded a survival of 71%. For `Cc1ccc(Nc2ncc(C(=O)N3CCN(c4ccc(F)cc4)CC3)c3ccccc23)cc1Cl`, the survival was 76%. Work on `Cc1ccc(C)c(N2CCN(Cc3nnc(-c4ccccc4)o3)CC2)c1` yielded a survival of 91%. `CN(c1ccc(C(=O)NCc2cccnc2)cc1)S(C)(=O)=O` was tested, and the survival was 73%. Work on `Cc1ccc(OCCn2c(COc3ccc(Cl)cc3)nc3ccccc32)cc1` yielded a survival of 65%. `COc1ccc(CNC(=O)c2cnc(N(C)C)nc2)cc1` showed a survival of 73%. With `CCC(Sc1nnc(-c2ccc(F)cc2)c(-c2ccc(F)cc2)n1)C(=O)NC1CCCC1` (configuration not stated) the survival was 75%. `Cc1ccc(S(=O)(=O)c2[nH]c(-c3ccccc3)nc2SCC(=O)O)cc1` gave a survival of 78%. Work on `COc1ccc(OC(=O)c2nc(SCc3ccc(C)cc3)ncc2Cl)cc1` yielded a survival of 57%. In the case of `COc1ccccc1C(=O)Nc1ccc(NC(=O)c2cccs2)cc1`, the survival is reported as 51%. In the case of `Cc1ccccc1OCCCn1c(CCNC(=O)C2CCCCC2)nc2ccccc21`, the survival is reported as 61%. `CCc1cccc(C)c1NC(=O)C1CCN(S(=O)(=O)c2cc(Br)cc3c2N(C(C)=O)CC3)CC1` showed a survival of 59%. `Cc1cccc(NC(=O)NCCn2c(=O)oc3ccc(C)cc32)c1` was tested, and the survival was 71%. Work on `CC(CCc1ccccc1)NC(=O)Cn1ncc2c3ccccc3n(Cc3ccccc3)c2c1=O` (configuration not stated) yielded a survival of 81%. `CCOC(=O)c1c(C)[nH]c(CCC(=O)NCc2ccc(N(C)C)cc2)c1C` was tested, and the survival was 83%. Compound `O=c1c2c3c(sc2nc(NCCO)n1-c1ccccc1)CCCC3` has a survival of 92%. With `CCOC(=O)c1cnc(-c2ccccc2)nc1Nc1ccc(C)cc1` the survival was 90%. `CCCCN(CC)C(=O)CCCn1c(=O)c2cccn2c2ccccc21` was tested, and the survival was 49% (active). `Cc1ccc(SCC(=O)Nc2ccc3oc(-c4ccccc4C)nc3c2)cc1` was tested, and the survival was 50%. In the case of `CCc1cccc(NC(=O)c2cc3c(=O)[nH]c4ccccc4c3n2C)c1`, the survival is reported as 89%. `Cc1sc2ncn(CC(=O)N3CCN(c4ccccc4)CC3)c(=O)c2c1S(=O)(=O)N1CCN(c2ncccn2)CC1` was tested, and the survival was 126%. In the case of `CCOc1cc(-c2ccc(OC(=O)c3ccc(OC)cc3)c(OC)c2)cc(=O)c2c(C)oc(C)c12`, the survival is reported as 41% (active). In the case of `CN(Cc1ccccc1)S(=O)(=O)c1ccc(F)c(C(=O)Nc2cccc(Cl)c2Cl)c1`, the survival is reported as 134%. With `CCOc1ccc(C(=O)Nc2c(C(=O)c3ccc(OC)cc3)oc3ccccc23)cc1` the survival was 79%. In the case of `CCC1=Nc2cc(C(=O)NC3CCCC3)ccc2Sc2ccc(Cl)cc21`, the survival is reported as 58%. `CCN(CC)c1ccc(-n2nc3cc(C)c(NC(=O)c4ccccc4F)cc3n2)cc1` was tested, and the survival was 56% (active). With `CCOC(=O)CSc1ncnc2c1c(-c1ccccc1)cn2-c1ccc(OC)cc1` the survival was 60%. For `CCOC(=O)Cn1nnc(-c2ccccc2)n1`, the survival was 95%. In the case of `COc1cccc(C(=O)N2c3cc(C)ccc3C(C)(c3ccccc3)CC2(C)C)c1` (configuration not stated), the survival is reported as 1% (active). `CCc1ccccc1NC(=O)N1CC(CC)Oc2ccc(Cl)cc21` (configuration not stated) was tested, and the survival was 44%. In the case of `N#Cc1c(-c2cccs2)cc(-c2cccs2)nc1SCc1cccnc1`, the survival is reported as 65%. `CC1=C(C(=O)NCc2ccc(Cl)cc2)C2(CCC(C)CC2)OC1=O` (configuration not stated) showed a survival of 86%. `CCCCOC(=O)c1ccc(NC(=O)c2cc(=O)c3ccccc3o2)cc1` was tested, and the survival was 57%. Work on `COc1ccc(CCn2cc3c(c2-c2ccccc2Br)c(=O)n(C)c(=O)n3C)cc1OC` yielded a survival of 67%. For `Cc1ccc(-n2c(=O)c3c(c4cc(C)ccc4n3C)n(CC(=O)N3CCCC3)c2=O)cc1`, the survival was 71%. `COc1ccc2nc(NC(=O)c3cc(=O)c4ccccc4o3)sc2c1` showed a survival of 50%. `O=C(COc1ccccc1)Nc1sc2c(c1C(=O)Nc1ccccc1)CCCCC2` showed a survival of 85%. Compound `CCN(CC)S(=O)(=O)c1ccc2c(c1)N(CC(=O)Nc1cccc(C(C)=O)c1)C(=O)CO2` has a survival of 84%. Work on `OC1CN=C2C=CC=CN2C1` (configuration not stated) yielded a survival of 89%. For `COc1cc(Cn2c(=O)oc3ccc(C)cc32)ccc1OCCC(C)C`, the survival was -1% (active). Compound `CCOC(=O)c1cc(-c2ccccc2)n(CCC(=O)Nc2ccc(Cl)c(C(F)(F)F)c2)c1C` has a survival of 102%. With `COc1ccc(OC)c(NC(=O)Nc2cccc(OCc3cc(=O)n4cc(C)ccc4n3)c2)c1` the survival was 101%. For `CCC1CCCCN1CC(=O)N1CCCc2c1c(=O)oc1ccc(OCc3ccccc3)cc21` (configuration not stated), the survival was 18% (active). In the case of `CCOC(=O)c1ccc(NC(=O)C2CC(=O)NC(=Nc3ccc(C)c(C)c3)S2)cc1` (configuration not stated), the survival is reported as 47% (active). `Cc1ccc(N(C)S(=O)(=O)c2ccc(-c3coc(C)n3)cc2)cc1` gave a survival of 75%. With `COc1ccccc1CC(=O)Nc1ccc2nc(Nc3cccc(C(F)(F)F)c3)cc(C)c2c1` the survival was 92%. In the case of `Cc1ccc(Cl)cc1N1CCN(C(=O)c2cn(C)c3ccc(S(=O)(=O)N4CCCC4)cc3c2=O)CC1`, the survival is reported as 124%. Compound `CC(C)n1c(=O)c2oc3ccccc3c2n(Cc2ccccc2F)c1=O` has a survival of 50%. In the case of `Cc1c(Cl)cccc1Nc1nc2ccc(C(=O)c3ccccc3)cc2n2cnnc12`, the survival is reported as 77%. `CCOc1ccc(NC(=O)c2oc3ccccc3c2NC(=O)C(C)(C)C)cc1` was tested, and the survival was 38% (active). `COc1cc2nc(NCc3ccccc3)n3nc(-c4ccccc4)nc3c2cc1OC` was tested, and the survival was 47% (active).
